# Reference: PubChem BioAssay AID602325 (NMMLSC, 2012)
# This is one part of the list. A number with no mark means an inactive call. The source made the active and inactive calls. Rule as the data show it: active = inhibition above about 24%; inactive = the rest.
# System: Botulinum neurotoxin type A light chain protease [Clostridium botulinum A str. ATCC 3502]
# Assay: inhibition of botulinum toxin A LC protease – biochemical, flow cytometry, cherry pick 2, confirmation (AID 602325)
# Conditions: multiplex microsphere protease cleavage assay, at 10 µM, hits give high values
row,SMILES,inhibition
1,Cc1cc2cc(CNC(=O)c3ccc(S(=O)(=O)N4CCOCC4)cc3)ccc2[nH]1,3.8%
2,CCOc1ncccc1C(=O)OCC(=O)c1c[nH]c2ccccc12,9.5%
3,O=C(OCC(=O)c1c[nH]c2ccccc12)c1cccc(O)c1,1.5%
4,Cc1cc2ccccc2n1CCNC(=O)COc1ccc2ccccc2c1,5.2%
5,COc1ccc(-c2cc3c(c4c2ccn4C)C2CCC3C2)cn1 (stereo not drawn),25.2% (active)
6,CC(=O)OCCN(CCCn1c(-c2ccncc2)nc2ccccc21)c1nc(-c2ccc(C)cc2)cs1,1.8%
7,Cc1ccc(CNC(=O)c2cccc3c2C(=O)c2ccc(N4CCC(C)CC4)cc2S3(=O)=O)cc1,8.9%
8,O=C(CN1CCN(c2ccccc2O)CC1)NC(=O)NCc1ccccc1,1.6%
